High-throughput results (PubChem)
Pol eta inh-1 = DNA polymerase eta (human) inhibition; recombinant Pol eta, fluorescent DNA replication assay; Potency, µM (doses to about 114 µM), usual class: inhibitors; 390,000 tested, 1.2% active
Target sequence (Q9Y253 whole entry, looked up): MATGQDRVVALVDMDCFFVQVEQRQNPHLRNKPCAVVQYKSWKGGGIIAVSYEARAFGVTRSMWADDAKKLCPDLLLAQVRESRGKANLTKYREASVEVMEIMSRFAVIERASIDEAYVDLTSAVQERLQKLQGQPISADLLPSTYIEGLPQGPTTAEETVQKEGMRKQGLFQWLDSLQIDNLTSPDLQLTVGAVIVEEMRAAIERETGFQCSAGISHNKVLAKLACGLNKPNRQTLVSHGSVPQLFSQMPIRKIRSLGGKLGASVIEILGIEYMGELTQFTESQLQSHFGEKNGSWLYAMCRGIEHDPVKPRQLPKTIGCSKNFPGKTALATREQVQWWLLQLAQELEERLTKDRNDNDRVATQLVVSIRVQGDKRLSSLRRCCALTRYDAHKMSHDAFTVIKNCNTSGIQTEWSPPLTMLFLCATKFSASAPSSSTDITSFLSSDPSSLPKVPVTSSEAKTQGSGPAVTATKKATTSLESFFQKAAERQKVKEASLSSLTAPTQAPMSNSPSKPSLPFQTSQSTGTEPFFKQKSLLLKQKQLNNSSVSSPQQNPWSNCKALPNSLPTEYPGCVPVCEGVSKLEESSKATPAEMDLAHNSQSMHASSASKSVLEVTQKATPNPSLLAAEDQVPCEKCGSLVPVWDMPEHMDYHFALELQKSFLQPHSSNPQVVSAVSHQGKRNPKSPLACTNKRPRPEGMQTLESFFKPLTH
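Pol eta (10 nM) was preincubated with compounds for 15 min at room temperature, after which fluorescent replication substrate (50 nM final) was added to start the reaction. Fluorescence was read kinetically at 0 and 10 min.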
Pol iota inh = DNA polymerase iota (human) inhibition | Q9UNA4 | Pol iota fluorescent replication assay, 10 min | Potency, µM (doses to about 115 µM), actives largely listed as inhibitors | 390,000 tested, 1% active | AID 588590
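Pol iota at 10 nM preincubated 15 min with compounds at room temperature; reaction started with fluorescent substrate, 50 nM final. Fluorescence read kinetically at 0 and 10 min; buffer-only wells as negative control.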
POLB inh = inhibitors of human DNA polymerase beta; P06746; Pol beta primer extension/strand displacement, fluorescence kinetic; Potency, µM (highest dose often 114 µM), most hits filed as inhibitors; 340,000 tested, 1.3% active; AID 485314
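Preincubation: enzyme (10 nM) with compound, 15 min, RT. Reaction: substrate added to 50 nM final. Reads: 0 and 10 min. Analysis: normalized, Hill fit.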
PGK inhibitor = T. brucei PGK inhibition; P07378; PGK/GAPDH coupled, Kinase-Glo luminescence, 60 min; Potency, µM (doses to about 57.5 µM), actives largely listed as inhibitors; 380,000 tested, 0.043% active; AID 602233; further: nearly all actives have a fitted effect of over 60% in size
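Luminescent ATP detection (Kinase-Glo Plus) follows a 60-minute room-temperature incubation, with wells lacking PGK as controls. Buffer: 100 mM TEA (pH 7.6), 5 mM MgCl2, 0.01% Tween-20. Coupling enzyme GAPDH (100 nM final) supplies unstable 1,3-BPG in-well.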
Pol kappa inh-1 = blocks human DNA polymerase kappa activity | 400,000 tested, 0.53% active | Q9UBT6 | Potency, µM (highest dose often 107 µM), most hits filed as inhibitors | purified Pol kappa, fluorescent DNA synthesis assay, 10 min
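50 nM final substrate added after 15 min RT preincubation of 10 nM Pol kappa with compound; fluorescence read at 0 and 10 min.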
FEN1 inh = inhibitors of human flap endonuclease 1; P39748; Recombinant FEN1 flap cleavage, fluorescence, 15 min; Potency, µM (series often up to 114 µM), hits mostly inhibitors; 390,000 tested, 0.35% active; further: nearly all actives have a fitted effect of over 65% in size
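Read-out was taken twice, immediately and after 15 min, following addition of 50 nM substrate to 10 nM FEN1 that had sat with test compound for 15 min at room temperature. Curves came from a four-parameter Hill model.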
TbPGK inh = TbPGK inhibition, hit validation; shares compounds with Pol kappa inh-1; TbPGK coupled GAPDH assay, Kinase-Glo luminescence; Potency, µM (titrated, usually from 57.5 µM), hits mostly inhibitors; 500 tested, 79% active; further: nearly all actives have a fitted effect of over 65% in size
Pol iota confirm = Confirm cherry-picked inhibitors of human polymerase iota | Pol iota primer extension, TAMRA/BHQ fluorescence | 1,500 tested, 77% active | shares compounds with Pol kappa inh-1 | AID 720496 | Potency, µM, most hits filed as inhibitors
GALK inh confirm = confirmation of human galactokinase (GALK) inhibitors; shares compounds with Pol eta inh-1; 150 tested, 70% active; Potency, µM (top dose mostly 115 µM), most hits filed as inhibitors; purified GALK, Kinase-Glo ATP depletion luminescence
GALK redox cs = redox cycling activity in phenol red-HRP assay | shares compounds with Pol eta inh-1 | Phenol red-HRP H2O2 redox cycling, absorbance 600 nm | Potency, µM (doses to about 115 µM), hits mostly inhibitors | 150 tested, 40% active | AID 2035
HEK293 tox = reduces HEK-293 cell viability in GALK counter-screen. shares compounds with Pol eta inh-1. HEK-293 viability, ATP luminescence (CellTiter-Glo), 24/48 h. Potency, µM (titrated, usually from 46.1 µM), actives largely listed as inhibitors. 170 tested, 10% active. AID 2547
Pol kappa inh-2 = Pol kappa (human) inhibition, cherry-pick confirmation | shares compounds with Pol eta inh-1 | purified Pol-kappa, fluorescent strand-displacement substrate | Potency, µM, hits mostly inhibitors | 920 tested, 76% active | AID 720501
Pol eta inh-2 = confirmation of human DNA polymerase eta inhibitors. shares compounds with Pol eta inh-1. 2,600 tested, 64% active. Pol eta primer extension, TAMRA/BHQ fluorescence, 10 min. Potency, µM, usual class: inhibitors
Large screens that a line does not name were inactive (follow-up assays come after a bar, where shown). In the library only some 2.4% were active in any assay of this set; here they are far more common. The call rests on the fitted dose curve; in most records, active means well fitted curve in the direction sought with a large enough effect; inconclusive means small, poorly fitted or top-dose-only effect, or another doubt; inactive means no such curve, though single readings can be large; an effect the other way counts as inactive or inconclusive.

CC(=O)OCC1=C[C@H]2[C@@H]3C(C)(C)[C@]3(OC(C)=O)C[C@@H](C)[C@]2(O)[C@@H]2C=C(C)C(=O)[C@@]2(O)C1	none (no result: Pol eta inh-1, Pol iota inh, POLB inh, PGK inhibitor, FEN1 inh)
COc1cccc(NC(=O)Cn2c(=O)n(CC(=O)NCc3ccc(C)cc3)c(=O)c3sccc32)c1	none
C/C=C/C=C/C(=O)[C@@H]1[C@@H]([C@]2(C)OC(=O)C(C)=C2O)[C@H]2/C(=C(O)/C=C/C=C/C)C(=O)[C@]1(C)C(=O)C2(C)O (stereo partly specified)	Pol eta inh-1 2.51µM, Pol iota inh 2.82µM, PGK inhibitor inconclusive, Pol kappa inh-1 8.91µM, FEN1 inh inconclusive | Pol iota confirm 11.9 | Pol eta inh-2 4.26
COc1ccc(-c2nnc(SCC(=O)Nc3ccc(C(C)=O)cc3)nc2-c2ccc(OC)cc2)cc1	none
O=C1C=C(NCc2ccccc2)c2ccccc2C1=O	Pol eta inh-1 5.62µM, Pol iota inh 1µM, POLB inh inconclusive, PGK inhibitor inconclusive, FEN1 inh inconclusive | Pol iota confirm 42.3 | GALK inh confirm 21.1µM | GALK redox cs 16.8µM | HEK293 tox inconclusive | Pol eta inh-2 84.9
O=C(NCCc1ccccc1)c1ccc2c(c1)N(Cc1ccccc1)C(=O)c1ccccc1S2=O (stereo unspecified)	none
O=C1c2ccccc2C(=O)N1c1ccc(Br)c2cccnc12	none
Cc1ncc(CN2CCCC(C(=O)Nc3ccc(-c4cscn4)cc3)C2)cn1 (stereo unspecified)	none
COc1ccc2c(c1)c(=O)oc1c(C)c(OCc3cc(C(=O)O)oc3C)ccc12	Pol eta inh-1 14.1µM, Pol iota inh 35.5µM, POLB inh 35.5µM, Pol kappa inh-1 79.4µM, FEN1 inh inconclusive | Pol iota confirm inconclusive | Pol eta inh-2 inconclusive
COc1ccc(S(=O)(=O)N2CCN(C(=O)/C=C/c3ccco3)CC2)cc1	Pol eta inh-1 50.1µM, Pol iota inh 22.4µM, Pol kappa inh-1 inconclusive (no result: POLB inh) | Pol iota confirm 67 | Pol kappa inh-2 67 | Pol eta inh-2 75.7
COc1ccc2nc(-n3c(O)c(C4=c5ccccc5=NC4=O)[nH]c3=S)sc2c1	Pol eta inh-1 8.91µM, Pol iota inh inconclusive, POLB inh 8.91µM, PGK inhibitor inconclusive, Pol kappa inh-1 inconclusive, FEN1 inh 31.6µM | Pol iota confirm 26.7 | Pol kappa inh-2 16.8 | Pol eta inh-2 26.9
NS(=O)(=O)c1ccc(-c2ccc(C=O)o2)cc1	none
COc1ccc(S(=O)(=O)N2CCN(C(=O)C3COc4ccccc4O3)CC2)cc1 (stereo unspecified)	Pol eta inh-1 10µM, Pol iota inh 10µM, PGK inhibitor inconclusive, Pol kappa inh-1 28.2µM, FEN1 inh 50.1µM (no result: POLB inh) | Pol iota confirm 15 | Pol kappa inh-2 16.8 | Pol eta inh-2 23.9
COc1cc(/C=C2\SC(=O)N(c3cccc(Cl)c3)C2=O)cc([N+](=O)[O-])c1O	Pol eta inh-1 inconclusive, Pol iota inh 6.31µM, POLB inh 6.31µM, PGK inhibitor inconclusive, Pol kappa inh-1 inconclusive, FEN1 inh 89.1µM | TbPGK inh 4.61µM | Pol iota confirm 37.7 | Pol kappa inh-2 4.23 | Pol eta inh-2 inconclusive
COc1ccc(-c2nc(N3CCN(S(=O)(=O)c4ccc(F)cc4)CC3)c3ccccc3n2)cc1	none (no result: Pol eta inh-1, POLB inh, PGK inhibitor)
CC(=O)c1ccc(S(=O)(=O)Nc2cccc(-n3cnnn3)c2)cc1	Pol eta inh-1 7.94µM, Pol iota inh 20µM, POLB inh inconclusive, PGK inhibitor inconclusive, Pol kappa inh-1 inconclusive | Pol iota confirm 75.2 | Pol eta inh-2 30.1
CCCCCCCCCCCCCC(=O)Nc1ccc(/C=C/c2ccnc3ccccc23)cc1	Pol iota inh inconclusive (no result: Pol eta inh-1, POLB inh, PGK inhibitor)
COc1cc(NC(=O)CNC(=O)Cn2c(C)cc3ccccc3c2=O)cc(OC)c1OC	none
Cn1nnnc1SCC(=O)NCc1ccco1	none
Cc1c(CC(=O)O)c(=O)oc2c(C)c3occ(-c4ccc(Br)cc4)c3cc12	Pol eta inh-1 inconclusive, POLB inh 22.4µM, PGK inhibitor inconclusive, FEN1 inh inconclusive | Pol iota confirm 42.3 | Pol eta inh-2 75.7
CC(=O)c1c(C)oc(C)c1CSCc1ccc(C(=O)O)o1	Pol eta inh-1 6.31µM, Pol iota inh 7.94µM, POLB inh 12.6µM, PGK inhibitor inconclusive, Pol kappa inh-1 31.6µM | Pol iota confirm 47.4 | Pol eta inh-2 inconclusive
COc1ccc2[nH]c(=O)c(-c3noc(-c4ccccc4)n3)cc2c1	Pol eta inh-1 inconclusive, Pol iota inh inconclusive, FEN1 inh inconclusive | Pol iota confirm 42.3 | Pol eta inh-2 67.5
Cc1ccc(C(=O)O)cc1-c1ccc(/C=C2\SC(=O)N(CC(=O)Nc3ccccc3)C2=O)o1	Pol eta inh-1 17.8µM, Pol iota inh inconclusive, POLB inh inconclusive, Pol kappa inh-1 inconclusive, FEN1 inh 50.1µM | Pol iota confirm 42.3 | Pol eta inh-2 47.8
COc1ccc(O)c(/C=N/NC(=O)c2c(C)nnn2-c2nonc2N)c1	Pol eta inh-1 inconclusive, Pol iota inh inconclusive, POLB inh 4.47µM, Pol kappa inh-1 inconclusive, FEN1 inh inconclusive | Pol iota confirm 75.2 | Pol kappa inh-2 inconclusive
O=C(O)/C=C/c1ccc([N+](=O)[O-])o1	Pol eta inh-1 20µM, Pol iota inh 25.1µM, POLB inh inconclusive, PGK inhibitor 15.8µM, Pol kappa inh-1 inconclusive | TbPGK inh 4.61µM | Pol iota confirm 29.9 | Pol eta inh-2 23.9
